Results on four compounds are retold here after PubChem BioAssay AID743167 (National Center for Advancing Translational Sciences (NCATS), 2013).

Several values for one entry are separate records, joined by “and”; a condition that tells them apart may be missing. Equal entries are not always repeated. Inconclusive results are not listed. Activity calls are given as the source filed them. Calls come from the whole dose curve; as a rule, active = well fitted activation curve with a large enough effect; inconclusive = small, poorly fitted or top-dose-only effect; inactive = flat fitted curve, though single readings scatter.

This test is described as follows: Extended Characterization of HPGD Inhibitors: PGE2 Assay in A549 Cells. The conditions noted are these: PGE2 HTRF level, 16 h. From the text:
The central role of HPGD is to inactivate prostaglandins such as prostaglandin E2 (PGE2) or prostaglandin D2 (PGD2). These prostaglandins are involved in a number of processes, including inflammation, differentiation, and cellular signaling, which makes HPGD an important target for pharmacological intervention. A number of prostaglandins of particular biological interest have been identified as substrates of HPGD. […] Over-production of PGE2 has been reported to promote tumor-associated neovascularization, cell proliferation, and tumor growth. […] In this orthogonal assay, we set out to measure if compounds were able to increase PGE2 production NIH Chemical Genomics Center [NCGC] NIH Molecular Libraries Probe Centers Network [MLPCN] MLPCN Grant: MH084681 Assay Submitter (PI): Structural Genomics Consortium
A549 cells, LNCaP cells or media were dispensed in 384-well plates (ProxiPlate-384 Plus, PerkinElmer, Shelton, CT) at 5,000 cells/9.9 uL/well using a CappAero384 multichannel pipette (Odense, Denmark). Separately on the plate, 10 uL of PGE2 calibration standards at a starting assay concentration of 5,000 pg/mL (1:2 dilution, 12-points, n = 1, prepared in media, Cisbio, Bedford, MA) were dispensed. Compounds (100 nL, final concentration range from 41.9 nM to 100 uM) were transferred using an ATS Acoustic Liquid Dispenser (EDC Biosystems, Fremont, CA). After being mixed using an automated liquid handler (CyBio, Jena, Germany), samples were incubated (37 deg C, 5% CO2, under a humidified atmosphere) for 16 hours. PGE2 labeled conjugates were added to each well, first 5 uL of PGE2-d2, followed by 5 uL of anti-PGE2-cryptate, centrifuged (1,500 rpm, 15 sec) and incubated (RT, protected from light) for 5 hours. Time-resolved fluorescence intensity (320 nm excitation, 615 and 665 nm emission) was measured using an Envision plate reader (PerkinElmer). Data was expressed as the ratio of 665 nm/615 nm emissions. Concentration (pg/mL) of samples were calculated from a 4-parameter logistic calibration curves of the PGE2 standards.
(TR-FRET usually uses a lanthanide donor and a delayed reading to cut background.)
On to `Cc1cc(-c2nnc3n2CCCCC3)c(C)n1-c1cccnc1`, for which the Potency is 1.87 µM (active). Take `Cc1cccc(-n2cnc3cc(C(=O)N4CCCC(C)C4)ccc32)c1` (centres undefined): the Potency is 9.35 µM (active). For `Cc1cc(-c2nnc3n2CCCCC3)c(C)n1-c1ccc(C(C)(C)C)cc1`, the Potency was 8.33 µM (active) and 13.2 µM (active). For `COC(=O)[C@]12CCC(C)(C)C[C@H]1[C@H]1C(=O)C=C3[C@@]4(C)C=C(C#N)C(=O)C(C)(C)[C@@H]4CC[C@@]3(C)[C@]1(C)CC2` the value was 16.6 µM (active).
